Screens as filed in PubChem.
HT1080-NT tox: kills 2HG-producing HT-1080-NT fibrosarcoma cells; HT-1080-NT fibrosarcoma viability, CellTiter-Glo ATP luminescence, 48 h; Potency, µM (series often up to 46.1 µM), most hits filed as cytotoxic; 1.6% of 360,000 active; AID 686970;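 further: NT is the 2HG producing partner of a matched IDH1 knockdown line; nearly all actives have a fitted effect of over 55% in size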
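Viability of the 2HG-overproducing fibrosarcoma line after 48 hours of compound exposure at 37 degrees C was determined by luminescence with CellTiter-Glo, and concentration-effect curves were then fitted and categorized.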
HT1080 IDH1KD tx: kills HT-1080 cells with IDH1 knockdown; HT-1080 IDH1 knockdown viability, ATP luminescence, 48 h; Potency, µM (top dose mostly 46.1 µM), most hits filed as cytotoxic; 2% of 360,000 active
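Knockdown cells (IDH1KD HT-1080) received compounds 2 h after plating at 750 cells/well and were kept 48 h at 37 °C in 5% FBS RPMI. A CellTiter-Glo luminescence read gave % activity for curve fitting.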
TDP1 cell CPT: DT40-hTDP1 cell growth loss with CPT | chicken DT40 Tdp1-/-;hTDP1 cells + 20 nM CPT, ATP luminescence, 48 h | 12% of 420,000 active | Potency, µM (doses to about 46.2 µM), hits mostly inhibitors | AID 686979; further: nearly all actives have a fitted effect of over 55% in size
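Chicken DT40 Tdp1-/- cells stably complemented with human TDP1 were seeded at 400 cells/well in medium containing 20 nM camptothecin, exposed to pin-transferred compounds, and grown at 37 °C for at least 48 hr. Viability was read as ATP luminescence.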
TDP1 cell noCPT: qHTS for Inhibitors of human tyrosyl-DNA phosphodiesterase 1 (TDP1): qHTS in cells in absence of CPT; DT40 Tdp1-/- hTDP1 cells, no CPT, ATP luminescence, 48 h; Potency, µM (series often up to 46.2 µM), actives largely listed as inhibitors; 15% of 420,000 active; further: nearly all actives have a fitted effect of over 55% in size
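Camptothecin absent (DMSO only). Human TDP1-complemented DT40 knockout cells, 400 cells/well, 37 °C for minimum 48 hr; ATP measured via CellTiter-Glo, 30 min dark incubation, luminescence.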
IL1B secr inh: blocks inflammasome-driven IL-1 beta release; THP-1 LPS/ATP IL-1B secretion, AlphaLISA, 16 h; active compounds read low; activity change, % at 57.5 µM; 4.7% of 360,000 active; AID 743279; in the data active means activity change below about -50%; inconclusive means mostly about -30% to -49%
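THP-1 cells pretreated 1 hr with compounds (up to 57.5 uM final), then stimulated with LPS (250 ng/mL final) plus ATP (1.25 mM final); secreted IL-1B measured by AlphaLISA after 16 hr, decreased signal indicating inhibition.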
Of the large screens only hits and unclear results are named; the others gave an inactive call; ! = not active in a repeat. The list is not random: actives were taken first. Their share in the collection is about 19%. Unless noted, the call rests on the fitted dose curve; in most records, active means well fitted curve in the direction sought with a large enough effect; inconclusive means small, poorly fitted or top-dose-only effect, or another doubt; inactive means no such curve, though single readings can be large; an effect the other way counts as inactive or inconclusive.

Cc1cccc(C)c1NC(=O)CN1C(=O)c2cccc3cccc1c23	TDP1 cell CPT inconclusive (no result: HT1080-NT tox, HT1080 IDH1KD tx, IL1B secr inh)
Cc1cc(C(=O)NCCC(c2ccccc2)c2ccccc2)c(C)o1	TDP1 cell CPT 18µM, TDP1 cell noCPT inconclusive
FC(F)(F)c1cc(CCN2CCNC[C@H]2Cc2cccc3ccccc23)cc(C(F)(F)F)c1	HT1080 IDH1KD tx inconclusive, TDP1 cell CPT 8.2µM, TDP1 cell noCPT 8.2µM, IL1B secr inh -105
CCOC(=O)c1c(C)[nH]c(C(C)=NNC(=O)c2cccs2)c1C	TDP1 cell CPT 12µM, TDP1 cell noCPT 6.5µM
O=S(=O)(c1ccc(-c2cnc(C3CC3)o2)cc1)N1CCN(c2cccc(Cl)c2)CC1	TDP1 cell CPT 4.11µM, TDP1 cell noCPT 3.26µM (no result: HT1080-NT tox, HT1080 IDH1KD tx, IL1B secr inh)
OCC(O)C(O)C(O)C(O)C(O)CO (configuration not stated)	none (no result: HT1080-NT tox, HT1080 IDH1KD tx, IL1B secr inh)
COc1ccc(NC(=O)c2oc3ccc(S(=O)(=O)N4CCC5(CC4)OCCO5)cc3c2C)cc1Cl	TDP1 cell CPT 8.2µM, TDP1 cell noCPT 9.2µM (no result: HT1080-NT tox, HT1080 IDH1KD tx, IL1B secr inh)
Cn1cnnc1Sc1ccc(CN2CCOc3ccc(C4=Cc5ccccc5C4)cc3C2)o1	none (no result: HT1080-NT tox, HT1080 IDH1KD tx, IL1B secr inh)
CCN1C(=O)N[C@@H](CCc2ccccc2)C(C(C)=O)=C1C	none
O=C(COc1ccc([N+](=O)[O-])cc1)Nc1ccc(CN2CCOCC2)cc1	TDP1 cell CPT inconclusive, TDP1 cell noCPT 21µM
C=CCOC(=O)C(C#N)c1nc2ccccc2nc1N1CCCC1 (configuration not stated)	none
O=C(CC1CCCCC1)N1CCCC(c2nc(-c3ccc(S(=O)(=O)N4CCCC4)cc3)no2)C1 (configuration not stated)	HT1080-NT tox inconclusive, TDP1 cell CPT 23.1µM, TDP1 cell noCPT 15.8µM, IL1B secr inh -77.2
Cc1cnccc1CN(C)Cc1cn(C)nc1-c1ccc(Oc2ccccc2)cc1	HT1080-NT tox inconclusive, HT1080 IDH1KD tx inconclusive, TDP1 cell CPT inconclusive, TDP1 cell noCPT inconclusive
CCCCc1ccc(NC(=S)Nc2ccc(Nc3ccc(OC)cc3)cc2)cc1	HT1080 IDH1KD tx inconclusive, TDP1 cell CPT 18µM, TDP1 cell noCPT 21µM
O=C1C=C(Nc2ccccc2)C(=O)c2ccccc21	HT1080-NT tox 14.6µM, HT1080 IDH1KD tx inconclusive, TDP1 cell CPT 13µM, TDP1 cell noCPT inconclusive
Cc1cccc(C(=O)Nc2ccc(NC(=O)c3ccccc3)cc2)c1	TDP1 cell CPT inconclusive, TDP1 cell noCPT inconclusive, IL1B secr inh -58
O=S(=O)(c1ccccc1)c1nc(-c2ccco2)oc1N1CCCCC1	TDP1 cell noCPT inconclusive
Cc1ccc(NC(=O)C2C(C(=O)O)C3C=CC2C32CC2)cc1 (configuration not stated)	none
COc1ccc(NS(=O)(=O)c2cccc(C(=O)N3CCN(c4ccccc4O)CC3)c2)cc1	TDP1 cell CPT inconclusive, TDP1 cell noCPT inconclusive
Cn1c(=O)n(CCc2ccccc2)c(=O)c2c1nc1n2CCCN1CCc1ccccc1	HT1080-NT tox 23µM, HT1080 IDH1KD tx 29µM, TDP1 cell CPT 12µM, TDP1 cell noCPT 7.3µM, IL1B secr inh inconclusive
Cc1cccc(OCc2cc(=O)n3c4c(sc3n2)CCCC4)c1C	none (no result: HT1080-NT tox, HT1080 IDH1KD tx, IL1B secr inh)
c1ccc(CC2CCN(c3nnnn3-c3ccccc3)CC2)cc1	none
COc1ccc(NS(=O)(=O)c2cccc(C(=O)N3CCCCCCC3)c2)cc1	TDP1 cell CPT inconclusive, TDP1 cell noCPT 15µM
O=c1c2ccccc2cnn1-c1ccc(Cl)cc1	none
C[C@@]12CCC=C[C@H]1[C@H](c1ccc(/C=C/c3ccccc3)cc1F)N(Cc1ccccc1)C2=O	HT1080-NT tox inconclusive, HT1080 IDH1KD tx inconclusive, TDP1 cell CPT 14.6µM, TDP1 cell noCPT 20.6µM
O=C(O)CCC(=O)Nc1ccc2c(c1)Cc1cc(NC(=O)CCC(=O)O)ccc1-2	none
